Test [1] can be described thus: Quantitative High-Throughput drug screen in 47 multiple myeloma cell lines against the NCATS MIPE library collection: MM1R_ATCC cell viability assay (AID 1918981). Further: nearly all actives have a fitted effect of over 35% in size. The gist of the method: (§1)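 500 cells/well; MIPE 4.0 drugs pin-transferred; 48 h, 37C, 5% CO2. CellTiter-Glo, 5 min RT, luminescence. Controls: DMSO 100%, media 0%.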
Test [2] is described as follows: Quantitative High-Throughput drug screen in 47 multiple myeloma cell lines against the NCATS MIPE library collection: KMS28PE_JCRB cell viability assay (AID 1918983). Further: nearly all actives have a fitted effect of over 35% in size. The gist of the method: as §1
Test [3] in a line: Quantitative High-Throughput drug screen in 47 multiple myeloma cell lines against the NCATS MIPE library collection: L363_DSMZ cell viability assay (AID 1918984). Further: nearly all actives have a fitted effect of over 40% in size. The gist of the method: as §1
Test [4] can be described thus: Quantitative High-Throughput drug screen in 47 multiple myeloma cell lines against the NCATS MIPE library collection: KMS34_JCRB cell viability assay (AID 1918985). Further: nearly all actives have a fitted effect of over 40% in size. The gist of the method:
as §1

Test [5] is described as follows: Quantitative High-Throughput drug screen in 47 multiple myeloma cell lines against the NCATS MIPE library collection: OCIMY7_PLB cell viability assay (AID 1918987). Further: nearly all actives have a fitted effect of over 65% in size. The gist of the method: as §1
Test [6] can be described thus: Quantitative High-Throughput drug screen in 47 multiple myeloma cell lines against the NCATS MIPE library collection: OCIMY5_PLB cell viability assay (AID 1918988). Further: nearly all actives have a fitted effect of over 65% in size. The gist of the method:
as §1

A short description of test [7]: Quantitative High-Throughput drug screen in 47 multiple myeloma cell lines against the NCATS MIPE library collection: OPM1_PLB cell viability assay (AID 1918989). Further: nearly all actives have a fitted effect of over 40% in size. The gist of the method:
as §1

Test [8] is described as follows: Quantitative High-Throughput drug screen in 47 multiple myeloma cell lines against the NCATS MIPE library collection: U266_ATCC cell viability assay (AID 1919864). Further: nearly all actives have a fitted effect of over 35% in size. The gist of the method:
as §1

Test [9] is described as follows: Quantitative High-Throughput drug screen in 47 multiple myeloma cell lines against the NCATS MIPE library collection: SKMM1_PLB cell viability assay (AID 1919863). Further: nearly all actives have a fitted effect of over 35% in size. On viability: series mostly up to about 46 µM. Conditions: SKMM1 myeloma viability, CellTiter-Glo ATP, 48 h; viability: active compounds read low. The gist of the method: as §1

Potency and viability data for twelve compounds are collected here from PubChem BioAssay (NCATS).

Results filed as inconclusive are left out. Unmarked numbers belong to inactive results. Active and inactive are the calls of the source. The call rests on the fitted dose curve; in most records, active means well fitted cell-killing curve with a large enough effect; inconclusive means small, poorly fitted or top-dose-only effect, or effect the other way; inactive means no such curve, though single readings can be large or run the other way.
Potency means the concentration at half of the fitted maximal effect.

In the case of `Cc1cc(N2CCOCC2)cc2[nH]c(-c3c(NC[C@@H](O)c4cccc(Cl)c4)cc[nH]c3=O)nc12`, the Potency in [1] was 187 nM (active); in test [2], 332 nM (active); in [3], 148 nM (active); in test [4], 469 nM (active); in test [5], 105 nM (active); in test [6], 1660 nM (active). Also, the Potency is 469 nM (active) in test [7] and 2640 nM (active) in [8].
As to `CC1(C)CC(=O)c2c(C(F)(F)F)nn(-c3ccc(C(N)=O)c(NC4CCC(OC(=O)CN)CC4)c3)c2C1` (stereo not drawn), the Potency in [1] was 209 nM (active); in test [2], 235 nM (active); in test [3], 83.3 nM (active); in [4] it was 166 nM (active); in test [5], 83.3 nM (active); in test [7], 166 nM (active). Further, the Potency in [9] was 264 nM (active).
Consider `CCN1CCN(CC(=O)Nc2ccc(-c3cccc4c(=O)cc(N5CCOCC5)oc34)c3sc4ccccc4c23)CC1`, for which the Potency in [1] is 1480 nM (active); in [2], 5260 nM (active); in test [3], 33.2 nM (active); in test [4], 2090 nM (active); in [5] it was 46.9 nM (active); in test [6], 1050 nM (active). Moreover, in [9], the Potency is 7430 nM (active).
In the case of `CNc1nccc(-c2cccnc2Oc2cc(C(=O)Nc3cccc(C(F)(F)F)c3)ccc2C)n1`, the Potency was 20900 nM (active) in [1]; 20900 nM (active) in test [2]; 14800 nM (active) in [3]; 14800 nM (active) in test [4]; 1660 nM (active) in [5]; 13200 nM (active) in test [7]. Moreover, the Potency in test [9] was 18700 nM (active).
With `CC(C)c1cc(-c2n[nH]c(=O)n2-c2ccc3c(ccn3C)c2)c(O)cc1O`, the Potency was 46.9 nM (active) in test [1]; 13.2 nM (active) in [2]; 11.8 nM (active) in [3]; 26.4 nM (active) in test [4]; 11.8 nM (active) in test [5]; 29.6 nM (active) in test [7]. Also, the Potency is 74.3 nM (active) in test [9] and 37.2 nM (active) in [8].
Turning to `C=C1C(=CC=C2CCCC3(C)[C@@H]([C@H](C)C=CC=CC(O)(CC)CC)CC[C@@H]23)C[C@@H](O)C[C@@H]1O` (stereo partly drawn), the Potency in [1] was 14800 nM (active); in test [2], 26400 nM (active); in [3] it was 23500 nM (active); in test [4], 20900 nM (active); in test [5], 29600 nM (active); in test [6], 10500 nM (active). The Potency in test [8] was 23500 nM (active).
`CC(C)c1ccccc1Cc1cc(C(=O)Nc2ccc(S(=O)(=O)c3ccccc3C(C)(C)C)cc2)c(O)c(O)c1O`: the Potency in [1] was 10500 nM (active); in test [2] it was 16600 nM (active); in [5] it was 4690 nM (active); in test [7], 9350 nM (active); in test [9], 13200 nM (active); in test [8] it was 13200 nM (active). Moreover, in [3], the Potency entry is “inactive”.
On to `C=CC(=O)Nc1cc2c(Nc3ccc(F)c(Cl)c3)ncnc2cc1C#CC(C)(C)N1CCN(C)CC1`, for which the Potency was 1320 nM (active) in test [1]; 833 nM (active) in test [2]; 1480 nM (active) in test [3]; 5260 nM (active) in test [4]; 469 nM (active) in [5]; 833 nM (active) in [7]. Moreover, the values for the Potency in [9] and in [8] were 13200 nM (active) and 1050 nM (active), respectively.
For orientation: viability means a read-out of living cells in per cent, often relative to untreated cells. In the case of `COC(=O)C1=C(C)NC(C)=C(C(=O)OCCN2CCN(C(c3ccccc3)c3ccccc3)CC2)C1c1cccc([N+](=O)[O-])c1` (stereo not drawn), the Potency result in [1], in [2], in test [3], in test [5], in [7] and in test [8] was “inactive” throughout. The viability in test [9] was 126%.
In the case of `COc1cc(C)c(Sc2cnc(NC(=O)c3ccc(CNC(C)C(C)C)cc3)s2)cc1C(=O)N1CCN(C(C)=O)CC1` (stereo not drawn), the Potency was 14800 nM (active) in test [1]; 14800 nM (active) in [2]; 9350 nM (active) in [3]; 10500 nM (active) in [5]; 18700 nM (active) in [9]; 23500 nM (active) in test [8].
For `COc1cc2ncnc(Nc3ccc(F)c(Cl)c3)c2cc1NC(=O)C=CCN1CCCCC1`, the Potency in test [1] is 16600 nM (active); in [2], 23500 nM (active); in [3], 2350 nM (active); in [4] it was 26400 nM (active); in test [5], 1320 nM (active); in test [6] it was 16600 nM (active). Moreover, the results for the Potency in [7], in test [9] and in test [8] were 7430 nM (active), 20900 nM (active) and 1180 nM (active), respectively.
In the case of `COc1cc(C(=O)N2CCC(N3CCN(C)CC3)CC2)ccc1Nc1ncc2c(n1)N(C)c1ccccc1C(=O)N2C`, the Potency was 6620 nM (active) in test [1]; 3320 nM (active) in test [2]; 4690 nM (active) in [3]; 2640 nM (active) in test [4]; 2960 nM (active) in test [5]; 1870 nM (active) in test [7]. In addition, in test [9], the Potency was 5900 nM (active).
